High-throughput results deposited in PubChem by National Center for Advancing Translational Sciences (NCATS).
HEK cytotox: kills HEK 293 cells. 6.6% of 94,000 active. AID 1345083. HEK 293 viability, ATP luminescence (CellTiter-Glo), 48-72 h. Potency, µM (doses to about 115 µM), without a hit: top-dose activity change, negative = cytotoxicity, usual class: inhibitors; further: nearly all actives have a fitted effect of over 60% in size
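250 HEK 293 cells/well; compound by pintool; incubated 48 or 72 hr at 37 degree Celsius; CellTiter-Glo added, 10 min RT, luminescence imaged.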
NIH3T3 tox: NIH 3T3 cell cytotoxicity; NIH 3T3 viability, CellTiter-Glo ATP luminescence, 48-72 h; Potency, µM (highest dose often 96.7 µM), without a hit: at the highest dose activity change, negative = cytotoxicity, actives largely listed as inhibitors; 4.3% of 94,000 active; further: nearly all actives have a fitted effect of over 55% in size
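ATP-dependent luminescence (CellTiter-Glo) served as the viability signal for NIH 3T3 cells treated with compound for 48 or 72 hr at 37 °C.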
hNpr1 antagonist: blocks ANP-stimulated signaling of human Npr1 receptor; P16066; Potency, µM (doses to about 46.3 µM), for inactives: at the highest dose activity change, negative = inhibition, most hits filed as inhibitors; HEK293 hNpr1 GloSensor cGMP, ANP-stimulated luminescence; 1.6% of 76,000 active; calls by dose curve; further: nearly all actives have a fitted effect of over 60% in size
Target sequence (P16066 whole entry, looked up): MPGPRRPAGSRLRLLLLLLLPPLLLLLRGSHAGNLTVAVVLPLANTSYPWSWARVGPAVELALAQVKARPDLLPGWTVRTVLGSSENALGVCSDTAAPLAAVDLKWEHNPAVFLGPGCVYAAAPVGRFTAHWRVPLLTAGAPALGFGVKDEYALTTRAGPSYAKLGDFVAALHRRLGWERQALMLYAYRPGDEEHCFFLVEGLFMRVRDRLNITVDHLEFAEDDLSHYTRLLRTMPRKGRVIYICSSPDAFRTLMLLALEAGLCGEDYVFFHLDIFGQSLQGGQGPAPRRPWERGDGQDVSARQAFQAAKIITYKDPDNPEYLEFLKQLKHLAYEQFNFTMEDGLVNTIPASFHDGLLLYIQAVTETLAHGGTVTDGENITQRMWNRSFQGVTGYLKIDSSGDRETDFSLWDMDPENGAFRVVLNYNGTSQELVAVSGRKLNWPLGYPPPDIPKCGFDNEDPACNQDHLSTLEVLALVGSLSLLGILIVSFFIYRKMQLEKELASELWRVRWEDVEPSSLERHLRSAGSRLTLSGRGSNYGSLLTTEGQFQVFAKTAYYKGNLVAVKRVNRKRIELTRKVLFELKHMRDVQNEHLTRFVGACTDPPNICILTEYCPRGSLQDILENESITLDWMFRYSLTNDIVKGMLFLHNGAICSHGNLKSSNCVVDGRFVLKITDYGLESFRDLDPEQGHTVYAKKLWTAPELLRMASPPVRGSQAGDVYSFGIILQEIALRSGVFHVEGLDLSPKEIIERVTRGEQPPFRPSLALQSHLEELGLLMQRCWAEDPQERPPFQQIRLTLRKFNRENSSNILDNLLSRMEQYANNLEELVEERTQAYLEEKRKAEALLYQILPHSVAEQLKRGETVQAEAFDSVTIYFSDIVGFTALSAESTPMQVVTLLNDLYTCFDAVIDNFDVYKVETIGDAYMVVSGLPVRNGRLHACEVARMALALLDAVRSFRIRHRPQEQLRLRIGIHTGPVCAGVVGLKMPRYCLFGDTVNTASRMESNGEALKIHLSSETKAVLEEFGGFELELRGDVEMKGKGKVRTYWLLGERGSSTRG
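HEK293 cells stably expressing human Npr1 and cGMP GloSensor pGS-40F, loaded 2 h with 2% GloSensor reagent, given compound 30 min at room temperature. Luminescence read before and 20 min after 0.1 nM hNppA.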
FLuc inh: Photinus pyralis luciferase inhibition | purified P. pyralis luciferase, luminescence, biochemical | Potency, µM (top dose mostly 115 µM), hits mostly inhibitors | 2.5% of 76,000 active | AID 1347043; further: nearly all actives have a fitted effect of over 65% in size
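Cell-free enzyme assay, 10nM P. pyralis luciferase, luciferin and ATP each at 10uM. Inhibition profiled over a 6-point titration, read as luminescence.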
GPT2 inh: blocks human glutamate pyruvate transaminase 2; Q8TD30; Recombinant GPT2, coupled pyruvate oxidase/HRP Amplex Red fluorescence; Potency, µM (series often up to 57.7 µM), for inactives: at the highest dose activity change, negative = inhibition, most hits filed as inhibitors; 0.25% of 100,000 active; further: nearly all actives have a fitted effect of over 60% in size
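Inhibition is scored from Amplex Red fluorescence generated when pyruvate oxidase and HRP act on pyruvate released by GPT2. Reactions contain 10ng/uL enzyme, 250uM a-KG and 2mM L-alanine and run 30 min at room temperature.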
Starred values were filed as active, the others as inactive; i = inactive; ? = inconclusive; . = no result shown; [ ] = dose if it differs, or a comment. Hits are enriched below; roughly 10% of the tested compounds scored in any of these assays. Unless noted, the call rests on the fitted dose curve; in most records, active means well fitted curve in the direction sought with a large enough effect; inconclusive means small, poorly fitted or top-dose-only effect, or another doubt; inactive means no such curve, though single readings can be large; an effect the other way counts as inactive or inconclusive. On the % scale 0 is the no-effect control and ±100 the full control effect; potency means the concentration at half of the fitted maximal effect.

SMILES	HEK cytotox	NIH3T3 tox	hNpr1 antagonist	FLuc inh	GPT2 inh
COC(=O)C1=CO[C@@H](O[C@@H]2O[C@H](CO)[C@@H](O)[C@H](O)[C@H]2O)[C@H]2[C@@H]1[C@H](O)[C@H](O)[C@]2(C)O	.	.	.	.	-13%[27.3 µM]
CC(C)c1cccc(NC(=O)c2cc3n(n2)CC(c2ccc(Cl)cc2)OC3)c1 (centres undefined)	?	-29%	-3%	i	i
COc1ccc(C(=O)N2C[C@@H](F)[C@@H](OCc3nc4ccc(F)cc4[nH]3)C2)cc1	?	-21%[138 µM]	-27%[70.6 µM]	40µM*	0%[88.5 µM]
CCCCS(=O)(=O)N1C[C@@H](C(N)=O)[C@H](C2CCN(C)CC2)C1	i	3%	8%	i	-11%
CN1CCN(C(=O)c2cc(-c3cc(Cl)cc(Cl)c3)nc3c2cnn3C)CC1	?	?	.	.	i
CC(C)(C)c1ccnc(N[C@H]2CO[C@H]3[C@@H]2OC[C@@H]3NS(=O)(=O)c2cccs2)n1	?	79µM*	10µM*	?	-11%[88.5 µM]
CC(C)(C)CC(=O)NC[C@H]1O[C@H](Cc2cc(-c3ccc(F)cc3)on2)CC[C@@H]1O	?	?	-27%[70.6 µM]	?	i
O=C(NCCc1ccccc1)N1CCC(N2CC3CC(C2)[C@H]2CCCC(=O)N2C3)CC1 (some centres undefined)	8%	i	3%	i	i
COc1cccc(-c2cc3c(=O)n(CCNC(=O)c4cc(Cl)ccc4F)ccn3n2)c1	?	-20%	?	i	-24%
O=C(NC1CCCCC1)c1cn2cc(-c3ccccc3)sc2n1	63µM*	?	.	.	-11%[88.5 µM]
O=C(CN1CCN(c2ncncc2-c2nc(-c3ccccc3)no2)CC1)N1CCCCC1	?	?	-10%	i	i
CC1=C[C@@H](CNCc2cccnc2)[C@H](C(C)C)C[C@H]1Cc1nnc(-c2ccncc2)o1	?	?	-15%[70.6 µM]	i	2%[88.5 µM]
Cc1cc2nc3n(c(=O)c2n1CC(=O)Nc1ccc(Br)cc1F)CCCCC3	25µM*	?	0%	i	i
CC1=C[C@@H](CNC(=O)C(C)(C)C)[C@H](C(C)C)C[C@H]1Cc1nnc(-c2ccncc2)o1	79µM*	-20%[174 µM]	-29%[70.6 µM]	i	0%[88.5 µM]
CCn1nc(C)c(-c2cc(C(=O)NCCc3noc(-c4ccccc4)n3)no2)c1C	50µM*	?	0%	?	i
CCc1nncn1C1CCN(S(=O)(=O)c2ccc(C)cc2C)CC1	-11%	-23%	-13%	i	i
O=C(CC1CCOC2(CCN(C(=O)c3cccs3)CC2)C1)N1CCCC1 (centres undefined)	-8%	-17%	.	.	i
CC(C)CNC(=O)c1cn2cc(-c3ccccc3)sc2n1	71µM*	?	.	.	-10%[88.5 µM]
CCOc1ccc(Cc2nc(C3CC(=O)N(C4CCCCC4)C3)no2)cc1 (centres undefined)	?	-25%	-3%	i	i
CN(Cc1cccc(-n2cccn2)c1)Cc1nc(-c2cccs2)no1	79µM*	-24%	-8%	i	0%
CCN1c2cc(C(=O)Nc3cccc(C(F)(F)F)c3)ccc2C(=O)N2CCCCCC21 (centres undefined)	13µM*	?	-15%	i	i
COc1ccc(NC(=O)CN2C(=O)COc3ccc(C(=O)COc4cccc(F)c4)cc32)cc1	-50%	40µM*	-1%	i	2%
Cc1cnc(C2CCN(CC3CCCCC3)C2)n1Cc1ccccc1 (centres undefined)	22µM*	20µM*	.	.	?
COCCN1C(=O)CCc2cc(NC(=O)c3ccc(C)cc3C)ccc21	?	?	0%	40µM*	-15%
COc1ccc(Nc2ccnc(N3CCC(NC(=O)Cc4ccc(F)cc4)CC3)n2)cc1	40µM*	?	.	.	i
SMILES	HEK cytotox	NIH3T3 tox	hNpr1 antagonist	FLuc inh	GPT2 inh
Cc1c(-c2cc(C(=O)N[C@@H]3CCOC[C@H]3OCC(=O)O)no2)cnn1C	i	1%	-2%	i	1%[11.5 µM]
Cc1oc2ccn(Cc3ccccc3F)c(=O)c2c1C(=O)NCc1cc(F)cc(F)c1	35µM*	?	-4%	i	i
COc1ccccc1CNC(=O)CNC(=O)c1cccc(-c2ccc(C(F)(F)F)cc2)c1	35µM*	?	.	.	-5%
CC(=O)N1CCN(C(=O)c2ccc3oc(-c4cccnc4C)nc3c2)CC1	i	-9%[138 µM]	.	.	i
CCCN1CCCC12Cc1ccccc1CN(C(=O)C(C)C)C2 (centres undefined)	89µM*	?	.	.	4%
CC1(c2ccccc2)CCCN(C(=O)c2cc(-c3ccncc3)n[nH]2)C1 (centres undefined)	?	?	-1%	i	i
O=C(NCCc1noc(C2CC2)n1)c1ccccc1	4%	-5%	-4%	i	i
COc1ccc(-c2cc(C(=O)NC3CC3)c3c(C4CCCNC4)noc3n2)cc1 (centres undefined)	32µM*	32µM*	.	.	i
O=C(c1ccc(F)cc1)N1CCC2(CC1)CCN(CCc1ccccc1)c1ccccc1O2	40µM*	?	0%	i	i
O=c1c2c(n(Cc3ccccc3)n1-c1ccccc1)CN(Cc1cccnc1)CC2	-7%[172 µM]	?	0%[70.6 µM]	i	i
Cc1cc(C)cc(CN2CCC3(Cc4ccccc4CNC3=O)C2)c1 (centres undefined)	?	?	.	.	-10%
O=C(c1ccc(F)cc1)N1CCC2(CC1)OCC(C(=O)N1CCCC1)N2C(=O)c1cccc(F)c1 (centres undefined)	-14%	-20%	-3%	i	?
O=C(Nc1cccc(C(F)(F)F)c1)O[C@@H]1CO[C@H]2[C@@H]1OC[C@@H]2n1cc(-c2ccccn2)nn1	35µM*	?	?	i	0%
C[S+](=O)([O-])N1CCN(c2nccc(Nc3ccccc3F)n2)CC1	-10%	-27%	.	.	i
COc1ccc(F)cc1-c1ccc(CN2CCCCC2C(=O)NC2CCC2)cc1 (centres undefined)	35µM*	?	.	.	.
CN(Cc1ccccc1)Cc1cn([C@H]2CO[C@H]3[C@@H]2OC[C@@H]3NCc2ccccc2)nn1	?	?	-2%[70.6 µM]	i	i
COC(=O)c1ccc(CN2C(=O)[C@@H]3C[C@@H](O)CN3C3(CN(Cc4ccccc4Cl)C3)C2=O)cc1	?	-17%	-11%	i	0%
O=C1Nc2ccccc2CC12CCCN2Cc1ccc(C(F)(F)F)cc1 (centres undefined)	45µM*	?	.	.	-13%
OC[C@H]1CCN(Cc2ccc(-c3cccc(Cl)c3Cl)o2)C[C@@H]1O	?	-20%	10µM*	?	5%
O=C(C1CCC1)N1CCC[C@H](n2c(=O)n(CC3CC3)c3cccnc32)C1	?	?	.	.	i
COC[C@@H]1CN(C(=O)COc2ccc(Cl)cc2)C[C@H]1C(N)=O	i	i	0%	i	i
Cc1cc(C)cc(NC(=O)Cn2c(N3CCC(C)CC3)nc(C)cc2=O)c1	?	?	?	i	-2%
